# Reference: the supplement of paper PMC8291772
# ± gives the standard error. The full ranking holds about 1,300 sequences; the median of “fluorescence a.u.” is about 38, and the highest 2% start at about 280. The full list was thinned out, with the highest values kept by preference.
# Biological target: terminal deoxynucleotidyl transferase (calf thymus) (UniProt P06526)
# Assay: TdT poly-dT extension signal (Cy3 hybridisation fluorescence, uncapped minus capped) (fluorescence a.u.); higher = more efficient initiation of TdT extension
# Conditions: initiator chemistry: L-DNA (mirror-image), free 5'-OH (3'-tethered via HEG linker)
# Protocol: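 All mono- to pentamer D-DNA or L-DNA initiators were made by forward (3'->5') photolithographic in situ synthesis on glass on a hexaethylene glycol linker, leaving a free 5'-OH. Each was made in uncapped and DMTr-dT-capped versions, about 11 replicates each. Arrays were extended with calf thymus TdT (0.2 U/uL), 100 uM dTTP and 0.25 mM CoCl2 for 120 min at 37 C, hybridised with an rA18-Cy3 probe and scanned at 532 nm. The value is the mean uncapped minus the mean capped signal. IDs read 5'->3'. L-DNA is mirror-image; D-DNA 5'-OH initiators were below LOD (no extension).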
# terminal deoxynucleotidyl transferase (calf thymus), sequence (P06526 whole entry): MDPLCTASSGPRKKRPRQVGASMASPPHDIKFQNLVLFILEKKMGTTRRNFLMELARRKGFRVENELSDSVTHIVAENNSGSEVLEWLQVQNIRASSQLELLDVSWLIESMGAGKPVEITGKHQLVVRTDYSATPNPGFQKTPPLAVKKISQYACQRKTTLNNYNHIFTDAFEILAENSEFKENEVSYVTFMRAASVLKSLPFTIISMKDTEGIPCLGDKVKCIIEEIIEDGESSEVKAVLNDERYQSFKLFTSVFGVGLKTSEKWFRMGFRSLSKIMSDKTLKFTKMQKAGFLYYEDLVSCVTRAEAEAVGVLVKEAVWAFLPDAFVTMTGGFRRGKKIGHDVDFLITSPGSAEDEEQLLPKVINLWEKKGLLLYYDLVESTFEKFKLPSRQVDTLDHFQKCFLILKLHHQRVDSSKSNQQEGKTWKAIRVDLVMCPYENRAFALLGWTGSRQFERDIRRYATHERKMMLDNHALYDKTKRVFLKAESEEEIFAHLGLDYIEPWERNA
row,Sequence,TdT poly-dT extension signal
1,ATATG,192 ± 15
2,CTTTA,106 ± 9.8
3,ATCCA,153 ± 10
4,TTTGA,320 ± 26
5,TTCAT,372 ± 18
6,GTCGC,137 ± 12
7,GTGTT,100 ± 8.2
8,GTCCG,147 ± 12
9,TGAGC,147 ± 8.6
10,GATGC,82.1 ± 9.4
11,ACGAA,76.9 ± 4.9
12,ATTAT,152 ± 14
13,TTTAT,331 ± 24
14,ATCGT,189 ± 13
15,TTAT,340 ± 30
16,TAAAT,192 ± 18
17,TTTGT,311 ± 21
18,TTAG,308 ± 27
19,CTTCG,133 ± 16
20,TTGAA,339 ± 42
21,CTTAC,153 ± 14
22,TTAGG,444 ± 29
23,TTGAC,338 ± 26
24,GAGTT,40.6 ± 5.8

row,Sequence,TdT poly-dT extension signal
1,GCCTG,90.6 ± 8.8
2,GTGAT,121 ± 12
3,TTACT,396 ± 14
4,TTTC,280 ± 19
5,TCTC,128 ± 17
6,GTGGG,172 ± 9.4
7,TTTG,264 ± 15
8,TTCGT,330 ± 27
9,ACTGG,71.1 ± 8.8
10,TTTT,223 ± 25
11,GGGTG,69.1 ± 4.3
12,TTTCG,286 ± 22
13,TTCAA,388 ± 29
14,TTATC,325 ± 29
15,ATATA,192 ± 12
16,GAGGT,55.2 ± 5.3
17,GCTGA,75.3 ± 5.4
18,TGCGA,157 ± 7.9
19,TGCC,126 ± 14
20,CTCCT,111 ± 9.1
21,TTCTG,320 ± 24
22,TAGCC,105 ± 7.2
23,TCTCT,347 ± 200
24,TAAAC,191 ± 19

row,Sequence,TdT poly-dT extension signal
1,ATGCC,109 ± 15
2,TCGAA,187 ± 8.6
3,GACGC,93 ± 9.5
4,CTAAA,224 ± 15
5,TTCTA,312 ± 31
6,ATAAA,276 ± 19
7,GTTGT,139 ± 8.7
8,TTCG,284 ± 31
9,TTGG,274 ± 21
10,GTCAC,153 ± 10
11,ACTCA,79.4 ± 8.6
12,TCTCC,117 ± 8.4
13,AGTA,44.2 ± 4.4
14,AACGG,77.3 ± 5.7
15,TACGA,194 ± 14
16,TTCAC,371 ± 39
17,CTATG,161 ± 12
18,ATGGC,127 ± 8.4
19,CTAAC,201 ± 14
20,GGTTA,50.7 ± 4.8
21,TTTTT,282 ± 18
22,TTACC,393 ± 30
23,CGGTC,31.7 ± 5.1
24,CTACC,127 ± 19

row,Sequence,TdT poly-dT extension signal
1,CCTGG,79.5 ± 7.8
2,TATC,171 ± 12
3,AAAAG,101 ± 8.9
4,TTATG,340 ± 26
5,ATAGC,182 ± 14
6,AACTT,58.3 ± 8.9
7,GCGGC,73.3 ± 6.8
8,TATCC,138 ± 13
9,ATCAT,172 ± 14
10,TTTAA,392 ± 18
11,CTCCG,127 ± 11
12,ACCCA,77.1 ± 11
13,ACCCG,76.1 ± 6.5
14,GACCT,77.6 ± 11
15,CTCAA,147 ± 10
16,ACGCG,70.6 ± 6.6
17,TACTG,153 ± 14
18,TTGGG,335 ± 18
19,ATCAC,188 ± 16
20,TGTA,126 ± 10
21,CTCGC,146 ± 15
22,TTAAA,563 ± 39
23,ACCG,78.2 ± 8
24,GGCGC,77.7 ± 6.3

row,Sequence,TdT poly-dT extension signal
1,CTTT,127 ± 17
2,TTGT,258 ± 19
3,TTCCG,388 ± 25
4,GTGAG,160 ± 13
5,CCACT,90 ± 7.8
6,GTTAA,194 ± 15
7,CAGTG,49.3 ± 7.1
8,CGCGA,66.2 ± 6
9,GTAT,140 ± 12
10,AGCAA,61.2 ± 5.3
11,TTATA,384 ± 22
12,GTCGG,178 ± 14
13,GGGCG,83.8 ± 6.6
14,GCACG,87 ± 5.5
15,GTAG,159 ± 11
16,CTAGT,157 ± 12
17,AGTGA,57.2 ± 5.7
18,TATCA,160 ± 12
19,ATTAG,195 ± 19
20,CTCTA,130 ± 12
21,CTAAG,215 ± 13
22,TTAGT,368 ± 28
23,ACCA,87.8 ± 9.2
24,TTCTT,311 ± 24

row,Sequence,TdT poly-dT extension signal
1,ATACA,204 ± 18
2,TTCAG,356 ± 32
3,GTTTT,125 ± 8.3
4,CGAGC,65 ± 6.4
5,CTTAT,106 ± 7.6
6,CCTAA,98.7 ± 6
7,TTGGA,284 ± 17
8,TTAGA,396 ± 35
9,ACCAT,97.4 ± 8.9
10,TTAGC,308 ± 15
11,CTCAG,173 ± 11
12,ATCTG,143 ± 16
13,TCTGA,172 ± 12
14,GCCGC,93.5 ± 6.3
15,ATAAT,246 ± 19
16,ATAGG,198 ± 12
17,CTAA,170 ± 12
18,CTGGT,116 ± 6.9
19,GTAGT,130 ± 11
20,TTACA,344 ± 20
21,CTTAA,181 ± 12
22,AATG,74.3 ± 5.6
23,TTTCA,281 ± 27
24,GGAAG,82.2 ± 8.3

row,Sequence,TdT poly-dT extension signal
1,CCTA,84.4 ± 13
2,CTCGT,115 ± 9
3,GTAAC,191 ± 15
4,CTAGC,134 ± 8.7
5,TCTCA,199 ± 18
6,GTAA,143 ± 13
7,AATA,106 ± 9.7
8,TTCGC,323 ± 18
9,GGATC,67.1 ± 5.8
10,GTTGG,144 ± 11
11,ACAAC,92.6 ± 6.6
12,TTCGA,367 ± 21
13,TTTAC,344 ± 22
14,ATGAA,175 ± 12
15,CTTGC,107 ± 7.2
16,CTATC,168 ± 13
17,GTACG,158 ± 12
18,TCATT,134 ± 15
19,ATCAA,236 ± 13
20,TTAAT,491 ± 32
21,CTCG,124 ± 17
22,CTAAT,206 ± 15
23,TTCGG,347 ± 20
24,TTAAG,495 ± 38

row,Sequence,TdT poly-dT extension signal
1,TTGAG,317 ± 33
2,TTCCT,286 ± 28
3,GTGAC,144 ± 9
4,GTAAA,239 ± 15
5,CTAGG,182 ± 8.8
6,CCAAG,120 ± 9.5
7,ATTGT,167 ± 9.2
8,CTTTG,141 ± 13
9,CCGGA,78.7 ± 10
10,GTACC,143 ± 13
11,TGCGC,154 ± 12
12,ATTGG,180 ± 13
13,ATATC,192 ± 14
14,CCAC,93 ± 7.6
15,CTCGG,158 ± 9.7
16,CATGG,80 ± 9.5
17,TCCG,221 ± 19
18,TTCCA,299 ± 18
19,TTCCC,358 ± 31
20,GTACT,137 ± 10
21,TCCCC,175 ± 17
22,TTTTG,293 ± 38
23,ATATT,201 ± 13
24,CTGAG,130 ± 11

row,Sequence,TdT poly-dT extension signal
1,GTAGG,181 ± 10
2,CTAGA,170 ± 11
3,CTATA,170 ± 13
4,CTCTT,122 ± 10
5,CCGGG,82.9 ± 7.7
6,CGTTT,51.4 ± 5
7,TTTA,271 ± 29
8,GTATT,158 ± 10
9,CTGGG,141 ± 8.5
10,ATGCT,116 ± 7.5
11,GACTG,85.6 ± 6.6
12,TTGA,270 ± 19
13,GACGG,117 ± 18
14,GTTTA,123 ± 9.7
15,ATACG,188 ± 13
16,TCCCG,199 ± 19
17,TTTTA,302 ± 24
18,TTAA,347 ± 25
19,TTCT,243 ± 31
20,CTCAT,130 ± 12
21,CACCG,74.4 ± 8.1
22,CTTCA,130 ± 11
23,TTATT,381 ± 16
24,TTGAT,314 ± 27

row,Sequence,TdT poly-dT extension signal
1,TTACG,380 ± 28
2,TTAAC,377 ± 27
3,GAACC,55.9 ± 8.8
4,GTCA,95.9 ± 6.2
5,ATCGA,206 ± 17
6,CGACA,68.1 ± 4.9
7,TGTCA,114 ± 7.2
8,TTTTC,242 ± 27
9,GTCCA,122 ± 10
10,GTCTG,128 ± 7.3
11,GAGTG,61 ± 6.3
12,GTCAG,161 ± 18
13,AAAGC,67 ± 7.7
14,ACAGT,65.8 ± 8.1
15,AGCGC,57.8 ± 6.1
16,TTAC,275 ± 24
17,TTTGG,350 ± 26
18,ATCCC,147 ± 16
19,TTCA,275 ± 22
20,CTACT,152 ± 15
21,TCGAT,152 ± 12
22,CAGAG,71.3 ± 6.3
23,TTTGC,271 ± 19
24,TAGGA,123 ± 9.3

row,Sequence,TdT poly-dT extension signal
1,GTCCT,117 ± 9.6
2,GTACA,152 ± 8.5
3,ATGAT,150 ± 9.9
4,TGCAC,141 ± 11
5,TTTAG,345 ± 24
6,TATAT,197 ± 14
7,AGTGT,44.6 ± 5.9
8,TACA,178 ± 8
9,TTTCC,270 ± 21
10,ACTTT,70.7 ± 5.3
11,AATTG,77.2 ± 7
12,ACGTC,47.1 ± 4.9
13,CTCGA,135 ± 12
14,GTAGA,191 ± 19
15,TTCC,293 ± 17
16,GTCTT,128 ± 8
17,GTGAA,142 ± 17
18,TAAG,161 ± 15
19,GTTAC,130 ± 11
20,ATAAG,229 ± 14
